From PubChem BioAssay AID624125 (The Scripps Research Institute Molecular Screening Center, 2012)
The campaign covered roughly 360,000 compounds. About 2,600 (0.72%) were called active. What follows is part of a selection rich in actives, with near analogues and random picks from the rest. Unmarked numbers belong to inactive results.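 Rule for the calls: active = inhibition above its plate's cutoff, the mean inhibition of sample wells plus 3 SD (cut at about 27% in these data); inactive = the rest.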

molecular target: Muscarinic acetylcholine receptor M4 (Homo sapiens) (UniProt P08173); test: human M4 muscarinic receptor antagonists, primary screen, CHO cells, Fluo-8 calcium fluorescence (AID 624125); settings: CHO-hM4 cells, ACh EC80, Fluo-8 calcium fluorescence; at 3 µM; active compounds read high;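 note: 0% = acetylcholine EC80 with DMSO and 100% = DMSO without agonist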
Sequence (P08173 whole entry, looked up): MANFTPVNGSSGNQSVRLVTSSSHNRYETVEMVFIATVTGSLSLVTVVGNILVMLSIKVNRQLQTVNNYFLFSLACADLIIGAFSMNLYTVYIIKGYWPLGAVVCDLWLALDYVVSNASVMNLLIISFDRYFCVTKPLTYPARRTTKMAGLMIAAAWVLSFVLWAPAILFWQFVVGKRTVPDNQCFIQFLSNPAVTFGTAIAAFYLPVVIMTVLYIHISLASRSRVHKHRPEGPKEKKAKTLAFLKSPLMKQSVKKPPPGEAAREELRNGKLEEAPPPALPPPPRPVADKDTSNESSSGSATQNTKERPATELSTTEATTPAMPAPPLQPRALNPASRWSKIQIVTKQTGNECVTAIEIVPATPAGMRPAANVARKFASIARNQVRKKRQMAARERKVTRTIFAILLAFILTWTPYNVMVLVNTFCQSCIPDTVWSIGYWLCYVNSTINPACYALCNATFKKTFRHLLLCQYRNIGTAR

| Compound | inhibition |
| --- | --- |
| CC1CCCCN1Cc1cccnc1 (stereo not given) | 3.46% |
| O=c1[nH]c2ccccc2n1C1CCN(C(c2ccccc2)c2nnnn2Cc2ccccc2)CC1 (stereo not given) | 27.1% (active) |
| CC[N+]1(C)CCCC(OC(=O)C(O)(c2ccccc2)c2ccccc2)C1 (stereo not given) | 98.6% (active) |
| Cc1nn(Cc2ccccc2Cl)c(Cl)c1C(=O)OC(C(=O)NC(N)=O)C(C)C (stereo not given) | 1.94% |
| Nc1ccc(C(=O)N/N=C2/CN3CCC2CC3)cc1 | -0.14% |
| CCOC(=O)C(O)(c1ccc(N)c(OC)c1)C(F)(F)F (stereo not given) | 1.32% |
| COc1ccc(N=Cc2c(O)n(C)c(=O)[nH]c2=O)cc1 | 1.06% |
| CN1CCN(/N=C/c2c[nH]c3ccccc23)CC1 | -1.55% |
| CCOP(=O)(OCC)C(NC(=O)c1ccc(OC)cc1)C(Cl)(Cl)Cl (stereo not given) | 3.05% |
| N#CC1=C(N)Oc2c(c(=O)oc3ccccc23)C1c1ccccc1OC(=O)c1cccs1 (stereo not given) | 5.46% |
| CN(C)C(=O)Oc1cc(=O)n2c3c(cccc13)CCC2 | -4.4% |
| C[C@]12CCCCC1=CC(=O)C1C2CC[C@@]2(C)C1C[C@@H](F)[C@@H]2O (stereo not given in full) | -6.29% |
| O=[N+]([O-])c1cnc2ccc3ccccc3c2c1 | 9.35% |
| CCOP(=O)(OCC)C(NC(=O)NC)C(N)=O (stereo not given) | 39% (active) |
| CC(=O)N(C1=NCCCS1)c1ccccc1F | -8.11% |
| COc1cccc(CN2CCCC(C(=O)c3ccccc3SC)C2)c1O (stereo not given) | -1.14% |
| Cc1ccc(-n2c(O)c(C=NCC3CCCO3)c(=O)[nH]c2=O)c(C)c1 (stereo not given) | -11% |
| CN(C)CCCN=Cc1c(O)n(Cc2ccco2)c(=O)[nH]c1=O | 2.03% |

| Compound | inhibition |
| --- | --- |
| Cc1ccc(N(C)C(=O)Oc2cccc3ccc(C)nc23)cc1 | 5.04% |
| COC(=O)C(O)(c1ccc(NC(=O)c2ccco2)c(OC)c1)C(F)(F)F (stereo not given) | 1.51% |
| CCOP(=O)(OCC)C(NC(=O)c1ccc(C)cc1)C(Cl)(Cl)Cl (stereo not given) | 9.97% |
| O=c1[nH]c2ccccc2n1C1CCN(C(c2ccnc3ccccc23)c2nnnn2Cc2ccccc2)CC1 (stereo not given) | 22.4% |
| CC1(C)Cc2c(C#N)c(N3CCNCC3)nc(-c3ccco3)c2CS1 | 5.55% |
| CCc1nc2ccccc2c(=O)n1-c1cccc(OC)c1 | -8.12% |
| CCCC(C)n1[nH]c(=O)c2c1NC(=O)CSC2c1ccc(OC)c(OC)c1 (stereo not given) | -2% |
| O=C(Cc1ccccc1)N1CCN(C2CCCCCC2)CC1 | 0.63% |
| CC1CCCN1CCC(C(N)=O)(c1ccccc1)c1ccccc1 (stereo not given) | 99% (active) |
| CCCC[N+]1(C)C2CC(OC(=O)C(CO)c3ccccc3)CC1C1OC12 (stereo not given) | 90.4% (active) |
| N#Cc1ccc(Cn2cc(C(=O)c3ccco3)c3ccccc32)cc1 | 0.92% |
| CCCCCCCCCCCCn1ccc(=N)cc1 | 71.3% (active) |
| COc1cc(-n2c(=S)[nH]c3ccc(C)cc3c2=O)c(Cl)cc1Cl | 3.21% |
| CC(C)c1c(CN(C)C(C)Cc2ccccc2)n(C)n(-c2ccccc2)c1=O (stereo not given) | 66.1% (active) |
| COC(=O)N(c1ccc(OC)cc1)P1(=S)OCCC(C)O1 (stereo not given) | 1.76% |
| O=C(NCC(c1cccnc1)N1CCN(c2ccccc2)CC1)Oc1ccccc1 (stereo not given) | -1.68% |
| CSCCC(c1nnnn1C(C)(C)C)N1CCC(n2c(=O)[nH]c3ccccc32)CC1 (stereo not given) | 5.14% |
